Screening data deposited in PubChem by National Center for Advancing Translational Sciences (NCATS).
Most compounds without a hit are left out; they make up all but 5.1% or so of the library.
Tau fibril FP = qHTS for Inhibitors of Tau Fibril Formation, Fluorescence Polarization. Microtubule-associated protein tau (Homo sapiens), P10636. K18 P301L tau heparin fibrillization, Alexa594 FP, 6 h. Potency, µM (top dose mostly 57.7 µM), for the others: top-dose activity, negative = inhibition, most hits filed as inhibitors. actives 0.39% (n = 280,000). AID 1468, 2008; further: potency means the concentration at half of the fitted maximal effect; nearly all actives have a fitted effect of over 55% in size
Target sequence (P10636 561-689 P618L limits assumed): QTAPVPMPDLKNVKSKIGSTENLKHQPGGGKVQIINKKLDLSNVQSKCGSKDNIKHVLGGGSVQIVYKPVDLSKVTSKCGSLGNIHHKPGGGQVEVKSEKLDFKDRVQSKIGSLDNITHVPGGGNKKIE
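Human K18 P301L fragment (15 uM unlabeled plus 0.24 uM Alexa 594-labeled) in 100 mM sodium acetate pH 7 with compound, aggregation induced by 20 uM heparin for 6 hr at 37 C. ThT (30 uM) added for 1 hr, then Alexa 594 FP read.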
KDM4E inh = qHTS Assay for Inhibitors of Human Jumonji Domain Containing 2E (JMJD2E); Lysine-specific demethylase 4E (Homo sapiens), B2RXH2; JMJD2E catalytic domain, FDH-coupled NADH fluorescence (FDH is formaldehyde dehydrogenase); Potency, µM (titrated, usually from 57.1 µM), for the others: at the top dose activity change, negative = inhibition, actives largely listed as inhibitors; actives 1.6% (n = 230,000); AID 2147, 2009; active means well fitted inhibition curve with a large enough effect, not every such curve was filed as active; inconclusive means small, poorly fitted or top-dose-only effect, or another doubt; inactive means no such curve, though single readings can be large or run the other way;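 further: potency means the concentration at half of the fitted maximal effect; 0% = wells with enzyme and -100% = buffer wells without enzyme; nearly all actives have a fitted effect of over 50% in size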
PNC inhibitor = High Content Assay for Compounds that inhibit the Assembly of the Perinucleolar Compartment | PC3M PTB-GFP, PNC prevalence imaging, 16 h; hits give low values | AID 2417, 2010 | actives 3.1% (n = 140,000) | activity change (PNC), negative = inhibition, % at 10 µM;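 active means readout at or below -70, meaning at least 70% loss of cells showing the perinucleolar compartment, a nuclear body marking cancer cells; inconclusive means readout between -30 and a set limit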;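 further: plate controls were DMSO wells for no effect and camptothecin positive control wells for full effect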
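PC3M cells stably expressing PTB-GFP, 750–1000 cells/well, treated 16 h at 37 °C with compound (23 nl of library stock), in duplicate. After paraformaldehyde fixation and Hoechst stain, imaged at 20x; PNC prevalence scored by image analysis.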
NPSR antagonist = qHTS Assay for Antagonists of the Neuropeptide S Receptor: cAMP Signal Transduction | Q6W5P4 | CHO-NPSR cells, cAMP TR-FRET, antagonist mode | Potency, µM (titrated, usually from 38.3 µM), without a hit: at the top dose activity change, negative = inhibition, most hits filed as inhibitors | actives 1% (n = 220,000); further: potency means the concentration at half of the fitted maximal effect; nearly all actives have a fitted effect of over 50% in size
Target sequence (Q6W5P4 whole entry, looked up): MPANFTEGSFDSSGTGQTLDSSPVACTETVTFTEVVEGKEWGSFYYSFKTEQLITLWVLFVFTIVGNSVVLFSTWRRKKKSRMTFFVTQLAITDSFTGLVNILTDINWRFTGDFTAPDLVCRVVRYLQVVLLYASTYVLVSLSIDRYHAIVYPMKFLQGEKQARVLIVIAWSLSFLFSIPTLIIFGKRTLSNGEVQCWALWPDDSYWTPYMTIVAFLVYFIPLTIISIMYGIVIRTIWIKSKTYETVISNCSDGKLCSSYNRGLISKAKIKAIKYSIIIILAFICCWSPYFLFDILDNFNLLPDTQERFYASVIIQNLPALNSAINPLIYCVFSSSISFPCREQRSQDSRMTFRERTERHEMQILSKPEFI
Tau fibril ThT = qHTS for Inhibitors of Tau Fibril Formation, Thioflavin T Binding. recombinant tau K18 P301L, heparin-induced fibrillization, ThT fluorescence. actives 2.1% (n = 270,000). Potency, µM (series often up to 57.4 µM), without a hit: at the highest dose activity, negative = inhibition, hits mostly inhibitors. AID 1460, 2008; further: potency means the concentration at half of the fitted maximal effect; nearly all actives have a fitted effect of over 55% in size
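ThT emission at 510 nm, taken 1 hr after adding 30 uM dye, quantifies aggregates formed when 20 uM heparin acts on human tau K18 P301L for 6 hr at 37 C.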
Tau fluor counter = Counterscreen qHTS for Inhibitors of Tau Fibril Formation, Fluorescence Polarization; tau K18 P301L (four-repeat tau fragment) Alexa594 fluorescence, heparin fibrillization; Potency, µM (series often up to 57.7 µM), for the others: at the highest dose activity change, negative = decrease; actives 0.93% (n = 280,000); further: potency means the concentration at half of the fitted maximal effect; nearly all actives have a fitted effect of over 55% in size
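Human K18 P301L tau (15 uM unlabeled plus 0.24 uM Alexa 594-labeled, final) in 100 mM sodium acetate pH 7 was mixed with compound and 20 uM heparin and incubated 6 hr at 37 C.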
An asterisk follows results filed as active; ? = inconclusive; . = no result shown; ! = repeats disagree; [ ] = dose if it differs, or a comment. Unless noted, the call rests on the fitted dose curve; in most records, active means well fitted curve in the direction sought with a large enough effect; inconclusive means small, poorly fitted or top-dose-only effect, or another doubt; inactive means no such curve, though single readings can be large; an effect the other way counts as inactive or inconclusive. Unless noted, on the % scale 0 is the no-effect control and ±100 the full control effect.

SMILES	Tau fibril FP	KDM4E inh	PNC inhibitor	NPSR antagonist	Tau fibril ThT	Tau fluor counter
O=C1NC(NS(=O)(=O)c2ccc(Cl)cc2)(C(F)(F)F)C(=O)N1CCc1ccccc1 (centres undefined)	0%	0%	.	-6%	-2%	9%
Cc1cccc(C2=NN(c3ccccc3)[C@@H](C(=O)N3CCOC3=O)[C@@H]2c2ccc(F)cc2)c1	5%	.	.	.	-10%	?
Cn1c(SCC(=O)Nc2sccc2C(N)=O)nnc1-c1ccncc1	-6%	7%	.	-17%	-2%	6%
O=C1NCCCC1C(=O)N/N=C/c1cccc([N+](=O)[O-])c1 (centres undefined)	8%	9%	.	-15%	1%	10%
Cc1nc(C)c(C(=O)N/N=C/c2cc(Br)ccc2O)s1	10%	22µM*	.	4%	-17%	-24%
O=C(O)c1ccc2ncsc2c1	0%	14µM*	.	-13%	6%	8%
COc1cc(C(c2c(C)[nH][nH]c2=O)c2c(C)[nH][nH]c2=O)ccc1OC(C)C	-11%	-11%	-80*	14%	?	-6%
Cc1ncsc1C(=O)N1N=C2/C(=C/c3ccccc3)CCCC2C1c1ccccc1 (centres undefined)	-2%	?	47	?	-12%	-3%
CC(Oc1ccccc1Cl)c1nnc(N)s1 (centres undefined)	1%	9%	-117*	4%[46.1 µM]	-1%	2%
Cc1[nH]c2ccccc2c1/C=C(\C#N)C(=O)NCc1ccccc1	?	-18%	?	-19%	-5%	-26%
COC(=O)c1c(-c2cccs2)csc1NC(=O)c1ccc(Br)cc1	?	.	.	.	16µM*	-24%
CCOc1ccc(N2CC(c3nc(-c4cc(OC)c(OC)c(OC)c4)no3)CC2=O)cc1 (centres undefined)	6%	.	.	.	-13%	-12%
COc1ccc(-c2cc(=O)c3c(O)cc(O)c(-c4cc(-c5cc(=O)c6c(O)cc(O)cc6o5)ccc4OC)c3o2)cc1	18µM*	-15%	.	.	-12%	-30%
CCOC(=O)c1ccc(NC(=O)CC2Nc3cccc4cccc(c34)NC2=O)cc1 (centres undefined)	?	.	.	.	13µM*	8.9µM*[quencher]
OC(CNCC(c1ccco1)N1CCCCC1)c1ccccc1 (centres undefined)	-1%	?	-127*	-28%[46.1 µM]	1%	6%
COc1cc(OC)nc(-n2ncc(Br)c(Br)c2=O)n1	?	-2%	?	6.3µM*	10µM*	-13%
CCOC(=O)c1c(NC(=O)/C=C/c2ccc(C(C)C)cc2)sc2c1CCC2	1%	.	.	.	-15%	0%
CCN(CC)c1nc(N)c2c(N)n(-c3ccccc3C)c(=S)c(C#N)c2c1C#N	-5%	2%	16	14%[46.1 µM]	4%	-7%
COc1ccccc1CNC(=O)Cn1c(=O)oc2cc(S(=O)(=O)NCc3ccccc3)ccc21	-7%	.	.	.	-8%	-15%
Cc1ccc(S(=O)(=O)Nc2nc(C)c(NC(=O)OCCCl)s2)cc1	6%	0%	?	-18%[46.1 µM]	-7%	-13%
CCS(=O)(=O)c1ncc(N(Cc2ccccc2)Cc2ccco2)c(C(=O)Nc2ccc(C)c(C)c2)n1	0%	.	.	.	1%	0%
COCCN1Cc2cccc(C(=O)Nc3cc(C)cc(C)c3)c2C1=O	-13%	?	-85*	-16%[46.1 µM]	-18%	-22%
O=C(N/N=C/c1cn(CCOc2ccccc2)c2ccccc12)c1ccncc1	3%	?	-8	3%	?	14µM*[quencher]
COc1ccc(OC)c(NC(=O)/C=C/c2ccccc2[N+](=O)[O-])c1	?	-4%	?	-14%	?	?
COc1cc2c(cc1OC)C(COc1ccc3c(C)cc(=O)oc3c1)N(C(=O)c1ccc(C)c(C)c1)CC2 (centres undefined)	3%	.	.	.	5%	6%
SMILES	Tau fibril FP	KDM4E inh	PNC inhibitor	NPSR antagonist	Tau fibril ThT	Tau fluor counter
CCOC(=O)c1ccc(NC(=O)CCn2c(=O)c3cccn3c3ccccc32)cc1	2%	.	.	.	?	-21%
COc1ccc(S(=O)(=O)N(C)CC(=O)Nc2ccc3c(c2)OCO3)cc1	?	1%	?	-10%[46.1 µM]	-6%	-4%
CCOc1ccc(-n2nc(C(=O)N3CCN(CC)CC3)c3ccccc3c2=O)cc1	-5%	2%	-86*	7%	-2%	-4%
COc1cc(OC)cc(C(=O)Nc2nc(-c3nnn(-c4ccc(F)c(Cl)c4)c3C)ns2)c1	?	.	.	.	-6%	-15%
N#C/C(=C/c1ccc(N2CCCCCC2)o1)c1cccc(F)c1	?	0%	?	6.3µM*	14µM*	?
OCCN(CCO)c1ccc2ccccc2c1	-5%	?	.	17%	-16%	-17%
COc1ccc(-n2c(SCC(=O)NCc3ccc(Cl)cc3)nc3ccsc3c2=O)cc1	?	.	.	.	6%	-18%
COc1cc(/C=C(\C#N)c2nc3ccc(C)cc3[nH]2)c([N+](=O)[O-])cc1OC	13%	4%	-9	-16%[46.1 µM]	14µM*	?
CC(=O)NC(=S)Nc1sc2c(c1C#N)CCCCC2	?	1%	-115*	7%[46.1 µM]	?	?
COc1ccc(Nc2nc(N)nc(CSC(=S)N3CCCCC3)n2)cc1	6%	-4%	.	-4%	-18%	?
COc1ccccc1N1CCN(c2cc(C)nc3nncn23)CC1	-3%	.	.	.	-8%	-3%
CN(C)CCCC1(c2ccc(F)cc2)OCc2cc(C#N)ccc21 (centres undefined)	1%	-4%	-115*	3%	-13%	-8%
Cc1ccc(Cn2c(C)c3cnn(CC(=O)N4CCN(c5cc(C)ccc5C)CC4)c(=O)c3c2C)cc1	2%	.	.	.	1%	4%
COc1ccc(NC(=S)NNc2ccc(S(=O)(=O)Nc3ccccc3C(=O)O)cc2[N+](=O)[O-])cc1	?	?	.	-24%	13µM*	10µM*[quencher]
O=C1C(=Cc2ccco2)C(=O)c2ccccc21	?	-24%	32	-12%	13µM*	?
Cc1ccc(NC(=O)C(Cc2ccccc2)NS(=O)(=O)c2cccc3nsnc23)c(C)c1 (centres undefined)	-5%	.	.	.	?	-33%
CCOC(=O)c1sc(NC(=O)c2cc(-c3ccccc3C)nc3ccccc23)c(C#N)c1C	-7%	?	?	-20%[46.1 µM]	?	?
